Screening data from PubChem.
TRHR agonist: activates the human TRH receptor | 360,000 compounds, 0.18% hits | activation, % at 2 µM | TRHR cells, calcium flux fluo-8, FDSS agonist mode | AID 493084; further: 0% is about no effect
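Read-out: compound-evoked intracellular calcium rise in TRHR cells, fluo-8 dye, kinetic FDSS fluorescence at 1 s/cycle following a 10-cycle baseline. Cells cultured overnight before dye loading (30 min–1.5 h, RT).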
D1 PAM: human D1 dopamine receptor positive modulation | potentiation, % at 10 µM | 360,000 compounds, 0.036% hits | HEK293 TREx D1 cells, calcium flux, dopamine EC20 potentiation | P21728 | AID 504651; in the data active means potentiation above about 30%; further: 0% is about no effect
Target sequence (P21728 whole entry, looked up): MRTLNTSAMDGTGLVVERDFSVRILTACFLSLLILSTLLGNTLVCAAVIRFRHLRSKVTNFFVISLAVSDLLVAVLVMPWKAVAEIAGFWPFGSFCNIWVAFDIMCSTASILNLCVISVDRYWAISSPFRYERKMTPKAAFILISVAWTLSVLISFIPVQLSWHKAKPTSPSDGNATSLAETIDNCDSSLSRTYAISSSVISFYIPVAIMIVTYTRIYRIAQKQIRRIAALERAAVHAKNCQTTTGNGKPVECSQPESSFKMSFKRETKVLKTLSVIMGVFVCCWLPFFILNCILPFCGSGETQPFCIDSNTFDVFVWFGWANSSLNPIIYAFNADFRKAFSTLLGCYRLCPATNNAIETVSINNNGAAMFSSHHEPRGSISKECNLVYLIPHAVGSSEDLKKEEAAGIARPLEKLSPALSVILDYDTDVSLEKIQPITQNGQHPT
TRHR enhancer: allosterically enhances the human TRH receptor; P34981; TRHR cells, fluo-8 calcium fluorescence, EC20 TRH enhancement; enhancement, % at 2 µM; 360,000 compounds, 0.66% hits; AID 493056; in the data active means enhancement above about 30%; further: 0% is about no effect
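Enhancer read-out: after compound pinning and an initial kinetic agonist-mode read, an EC20 of TRH (10 nM final) was injected and fluo-8 calcium signal (Ex 480/Em 530) followed at 1 s/cycle for 100 cycles in TRHR-expressing cells.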
D1 agonist: human D1 receptor agonism; HEK293 T-REx D1 cells, calcium flux, agonist mode; activation, % at 2 µM; 360,000 compounds, 1% hits; P21728; further: 0% is about no effect
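Inducible HEK293 T-REx D1 cells, force-coupled to calcium signalling, were plated at 4000 cells/well with tetracycline and held overnight at 30 C. After no-wash calcium dye loading, compound-evoked calcium rise over 180 s flagged agonists.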
D1 antag: antagonists of human D1 dopamine receptor; HEK293 TREx D1 cells, calcium flux, dopamine EC80; active compounds read low; P21728; activity change, negative = inhibition, % at 10 µM; 360,000 compounds, 3.2% hits; in the data active means activity change below about -30%; further: on the % scale 0 is the no-effect control and ±100 the full control effect
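Kinetic fluorescence of a calcium dye serves as the read-out. D1-expressing Hek293 Trex cells, induced overnight at 30 C, are exposed to compound for 180 s before an EC80 dopamine addition, then read 180 s further.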
* hit, by the source's call; ! = not confirmed by another sample. Sampled rows, rich in hits. Any-hit rate of the full collection: about 4.6%. Unless noted, no stated cut-off is given here; in the data, active means activation above about 30%; inactive means the rest.

SMILES	TRHR agonist	D1 PAM	TRHR enhancer	D1 agonist	D1 antag
CN(C(=O)COC(=O)c1ccc(-c2ccc(O)cc2)cc1)C1CCS(=O)(=O)C1 (stereo unspecified)	0	-4	3	4	-46*
Cc1ccc(NC(=O)Cn2c(=O)n(Cc3ccccc3)c(=O)c3c2c2cc(C)ccc2n3C)cc1	0	-3	15	2	9
CCOC(=O)[C@H]1[C@H]2COc3ccc(Cl)cc3[C@@H]2N2C(=O)c3cc(F)ccc3NC(=O)[C@@]12C	0	4	1	31*	7
O=c1c2ccccc2nnn1Cc1ccc(F)cc1	0	1	-11	2	11
CCOC(=O)C1CCC(CN(Cc2c(Cl)cccc2Cl)S(=O)(=O)c2ccc(F)cc2)CC1 (stereo unspecified)	2	-1	4	9	-38*
Cc1ccc(-c2cc(C(=O)N3CCCCC3)c3ccccc3n2)cc1C	0	3	7	35*	43
COc1ccc(NC(=O)Cn2cc(S(=O)(=O)c3ccccc3)c(=O)c3cc4c(cc32)OCO4)cc1	1	-4	2	4	-47*
O=C(Cc1ccccc1)NCCc1csc2nc(-c3ccc(Cl)cc3)nn12	0	-4	-7	4	-3
CCc1c(C)sc2c1CCN(Cc1cccc(OC)c1)C2c1ccccc1 (stereo unspecified)	-1	0	-1	0	1
CCOC(=O)c1ccc2c(c1)N(Cc1ccc(F)cc1Cl)C(=O)c1ccccc1S2	1	-2	-8	2	-24
Cc1ccc(OCc2cc(C(=O)N3CCN(C)C[C@@H]3c3ccccc3)no2)cc1C	1	-2	-3	9	-31*
CCOC(=O)c1[nH]c(C)c(CCC(=O)NCc2ccccc2Cl)c1C	0	-2	0	2	-6
Cc1ccccc1OCC(O)CN1CCN(CC(O)COc2ccccc2C)CC1 (stereo unspecified)	0	-12	-2	54*	3
Cc1ccc(/C=C2\SC(=S)N(NS(=O)(=O)c3ccc(C)cc3)C2=O)cc1	-1	-7	-4	-3	2
CSc1ccc(Cn2nnc(C(=O)NCc3ccccc3)c2N)cc1	3	7	-4	49*	-4
COc1ccc(N(CC(=O)NCc2cccs2)S(=O)(=O)c2cccc(C)c2)cc1	0	2	0	5	-2
CCC(=O)N1CCc2cc(S(=O)(=O)NCCC(=O)NCc3ccc(OC)cc3)ccc21	0	-1	6	1	-44*
O=C(Nc1ccc(C(=O)N2CCCCC2)cc1)c1ccc(Br)cc1	-1	-4	1	4	-31*
Cc1cccc(Oc2nc3ccccn3c(=O)c2/C=C(\C#N)c2nc3ccccc3s2)c1C	0	-3	18	-1	-6
Cc1ccc(C)n1-c1ncn[nH]1	0	-12	30*	3	-4
Cc1cc(SCC(=O)N/N=C/c2ccc(O)c(O)c2)c(C)cc1Br	1	-5	-2	2	-32*
CC1CCN(CCCOc2ccc(OCc3ccccc3)cc2)CC1	2	-10	-1	76*	-40*
COc1ccc2c(CNCCc3ccco3)c(C(=O)O)n(Cc3ccc(F)cc3)c2c1	0	3	11	1	-6
Cc1ccn2c(-c3csc(NCc4ccccc4)n3)c(C)nc2c1	0	-17	-5	8	-33*
COc1ccc(NC(=O)Cn2c(=O)n(Cc3nc(-c4ccccc4)no3)c(=O)c3cc4c(cc32)OCO4)cc1Cl	1	-1	-7	3	-3
SMILES	TRHR agonist	D1 PAM	TRHR enhancer	D1 agonist	D1 antag
O/N=C\c1ccc2noc(-c3ccc(Cl)cc3)c2c1	1	10	2	1	-5
CC(C)Cn1c(CN2C(=O)c3ccccc3C2=O)nc2ccccc2c1=O	0	-2	30*	1	-2
CN(C(=O)c1ccc(OC2CCN(S(=O)(=O)N(C)C)CC2)cc1)C1CCCCC1	1	-7	-11	4	-1
O=C(CN1C(=O)NC2(CCCCC2)C1=O)Nc1ccc(F)cc1	0	-3	4	2	11
O=C1/C(=C/C=C/c2ccco2)SC(=S)N1c1ccc(O)cc1	1	-4	15	6	8
COc1ccc(C2=NS(=O)(=O)N(C)C(C(=O)Nc3cc(C)ccc3O)=C2)cc1OC	0	-8	-1	1	-9
O=C(Nc1ccc(Br)cc1)Nc1ccccc1Cl	1	-3	-6	11	-41*
CCOC(=O)CNc1ncc(C(F)(F)F)cc1Cl	0	-4	1	4	20
Cc1c(-c2ccc(F)cc2)nc(N)c(C#N)c1-c1cccnc1	-1	5	4	2	10
COc1ccc(N(CC(=O)NC(C)(C)C)C(=O)CCC(=O)Nc2nccs2)c(OC)c1	0	-6	-4	-1	-31*
CCCNC(=O)CSc1ccc(S(=O)(=O)N2CCCC2)cn1	0	2	6	0	-34*
N#Cc1cc2ccccc2nc1N	1	1	-3	2	11
CN(C)CCCN(C(=O)CCc1ccccc1)c1nc2ccc(Br)cc2s1	1	-3	-2	23	-16
CC1CCc2sc(C(=O)NCC(C)(C)N3CCOCC3)cc2C1 (stereo unspecified)	0	-2	4	3	-68*
CCOc1ccc(NC(=O)CSc2nnc(Cn3cnc([N+](=O)[O-])n3)n2C)cc1	0	1	1	1	5
CC(=O)Nc1ccc(C)cc1-c1nc2ccccc2n(CC(=O)c2ccc(C)c(C)c2)c1=O	0	-1	0	3	5
CCN(CC)c1ccc(/C=C(/C#N)C(=O)NCc2ccccc2)o1	59*	-1	8	152*	-6
COc1ccc(-n2c(C)cc(/C=C/c3nc(O)c([N+](=O)[O-])c(=O)[nH]3)c2C)cc1	0	-4	8	1	-54*
COc1ccc(C(=O)NCC(=O)OC(C(=O)Nc2cc(C(F)(F)F)ccc2Cl)c2ccccc2)cc1OC (stereo unspecified)	-1	-1	2	5	-16
COc1cccc(OCc2nc(-c3ccc(Br)o3)no2)c1	0	0	0	9	-9
COc1cccc(-c2nc(SCC(=O)NCC3CCCO3)c(-c3ccc(Cl)cc3)[nH]2)c1 (stereo unspecified)	2	-4	-2	2	-56*
COc1ccc(/C=C/C(=O)NCC(=O)N/N=C(/C)c2ccco2)cc1	0	-1	1	0	2
Cc1cc2c(s1)c1cnn(Cc3ccc(Br)cc3F)c(=O)c1n2C	0	-5	0	2	-17
CCCCc1c(C)nc2c(-c3ccc(OC)cc3)c(C)[nH]n2c1=O	0	-3	0	42*	2
CC(C(=O)NCC1CCCO1)n1cccc1C(=O)c1ccccc1 (stereo unspecified)	-1	-2	9	1	-31*
Cc1c2cc(O)c(=O)cc-2oc2cc(O)c(O)cc12	3	-3	6	34*!	-4
